Tau fluor cs: counter-screen for tau fibril formation inhibitors; hit rate 0.93% among 280,000; Potency, µM (titrated, usually from 57.7 µM), inactives show at the top dose activity change, negative = decrease; tau K18 P301L Alexa594 fluorescence, heparin fibrillization; AID 1463; also: nearly all actives have a fitted effect of over 55% in size
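Human tau K18 P301L (15 uM unlabeled, 0.24 uM Alexa 594-labeled) in 100 mM sodium acetate pH 7 with 20 uM heparin, 6 hr at 37 C. ThT 30 uM added, 1 hr ambient; Alexa 594 FP and total fluorescence read at 555/632 nm.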
Tau FP inhib: blocks human tau fibril formation measured by polarization | K18 P301L tau heparin fibrillization, Alexa594 FP, 6 h | hit rate 0.39% among 280,000 | AID 1468 | Potency, µM (highest dose often 57.7 µM), without a hit: top-dose activity, negative = inhibition, hits mostly inhibitors | P10636; also: nearly all actives have a fitted effect of over 55% in size
Target sequence (P10636 561-689 P618L limits assumed): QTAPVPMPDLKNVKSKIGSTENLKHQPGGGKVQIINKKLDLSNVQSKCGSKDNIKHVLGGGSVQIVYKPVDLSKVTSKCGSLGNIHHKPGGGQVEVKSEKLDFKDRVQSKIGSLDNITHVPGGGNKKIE
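Quantitative HTS format: compounds meet 15 uM recombinant K18 P301L tau and Alexa 594-tau tracer in 100 mM sodium acetate pH 7; 20 uM heparin triggers fibrillization at 37 C over 6 hr; FP gives the signal.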
Tau ThT inhib: inhibitors of human tau fibril formation, thioflavin T binding. Potency, µM (doses to about 57.4 µM), for the others: at the top dose activity, negative = inhibition, most hits filed as inhibitors. P10636. AID 1460. recombinant tau K18 P301L, heparin-induced fibrillization, ThT fluorescence. hit rate 2.1% among 270,000; also: nearly all actives have a fitted effect of over 55% in size
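ThT emission at 510 nm, taken 1 hr after adding 30 uM dye, quantifies aggregates formed when 20 uM heparin acts on human tau K18 P301L for 6 hr at 37 C.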
TRb SRC2 PPI: inhibitors of human thyroid hormone receptor beta-SRC2 interaction | TRbeta-SRC2 peptide binding, fluorescence polarization; receptor liganded with 1 µM T3 | Potency, µM (series often up to 106 µM), for the others: at the top dose activity change, negative = inhibition, most hits filed as inhibitors | hit rate 0.065% among 280,000 | AID 1469;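 also: plate controls were bound peptide for no effect and peptide without receptor for full effect; nearly all actives have a fitted effect of over 50% in size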
Target sequence (P10828 whole entry, looked up): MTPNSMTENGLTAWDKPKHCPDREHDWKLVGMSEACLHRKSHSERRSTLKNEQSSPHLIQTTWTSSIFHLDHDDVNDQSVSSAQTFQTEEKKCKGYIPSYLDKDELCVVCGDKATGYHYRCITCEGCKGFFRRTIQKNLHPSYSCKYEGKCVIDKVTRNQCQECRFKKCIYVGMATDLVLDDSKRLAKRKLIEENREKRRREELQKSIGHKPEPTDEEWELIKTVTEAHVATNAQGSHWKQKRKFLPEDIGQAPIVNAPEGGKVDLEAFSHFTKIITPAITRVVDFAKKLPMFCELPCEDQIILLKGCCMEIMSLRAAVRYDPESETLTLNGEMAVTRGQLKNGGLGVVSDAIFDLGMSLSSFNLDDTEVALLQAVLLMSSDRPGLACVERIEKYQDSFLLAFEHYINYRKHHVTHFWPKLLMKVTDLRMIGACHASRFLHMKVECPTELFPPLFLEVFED
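TRb LBD 0.6 uM + Texas Red SRC2 peptide 20 nM, 1 uM T3, Tris buffer w/ 5% DMSO; compound pinned, 5 h RT; FP read ex 555/em 632; normalized to unbound and bound controls.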
TexasRed fluor: counter-screen for TRb-SRC2 inhibitors: fluorescence interference. TRb/SRC2 Texas Red total fluorescence interference. hit rate 0.29% among 280,000. Potency, µM (titrated, usually from 106 µM), for inactives: at the top dose fluorescence change, negative = quenching; active = well fitted curve in either direction with a large enough effect; inconclusive = small, poorly fitted or top-dose-only effect
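Human TRb ligand-binding domain at 0.6 uM with 20 nM Texas Red SRC2 peptide in Tris buffer containing 1 uM T3 and 5% DMSO, incubated with compound 5 h at ambient temperature. Total fluorescence (555/632 nm) calculated as parallel + 2 × perpendicular.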
Starred values were filed as active, the others as inactive; ? = inconclusive; . = not tested or not shown; ! = a repeat was not active; [ ] = another dose, or the depositor's remark. A selection: hits, their analogues and other compounds. The true share with any hit is near 3.1%. Unless noted, calls follow the shape of the dose curve; as a rule, active = well fitted curve in the direction sought with a large enough effect; inconclusive = small, poorly fitted or top-dose-only effect, or another doubt; inactive = no such curve, though single readings can be large; an effect the other way counts as inactive or inconclusive. Unless noted, % is scaled to controls: 0 for no effect and ±100 for the full control effect; potency is read from the fitted curve at half-maximal effect.

SMILES	Tau fluor cs	Tau FP inhib	Tau ThT inhib	TRb SRC2 PPI	TexasRed fluor
CCN(CC)C(=O)CSc1nc(-c2ccc(C)cc2)nc2c1Cc1c(CO)cnc(C)c1O2	10%	3%	?	2%	-3%
C=CCn1c(SCC(=O)NCCCC)nc2scc(-c3ccco3)c2c1=O	-11%	-12%	?	4%	-8%
Cc1cc2c(cc1C)NC(CC(=O)Nc1cccc(Cl)c1)C(=O)N2 (stereo not given)	25µM*[quencher]	10%	?	-1%	?
Oc1ccccc1-c1nc2c3ccccc3c3ccccc3c2[nH]1	10µM*[quencher]	-5%	?	2%	-4%
CCOC(=O)N1CCc2c(sc3c2C(=O)NC(c2ccc(C(=O)OC)cc2)N3)C1 (stereo not given)	-11%	-2%	?	-4%	3%
CCc1cccc(C)c1Nc1c(-c2cccc(O)c2)nc2sccn12	18µM*[quencher]	15%	?	-12%	?
O=C(COC(=O)c1cc([N+](=O)[O-])ccc1NCCO)c1ccccc1	-3%	3%	3%	-7%	100µM*[quencher]
O=C(Nc1ccc2c(c1)N(Cc1ccccc1)C(=O)c1ccccc1S2)NC1CC1	?	22µM*	6%	-4%	-1%
O=C(/C=C/c1ccc(O)cc1)c1ccc(O)cc1O	?	8%	10µM*	14%	-8%
O=C(NCCc1ccccc1)C(=O)NCC(c1ccc2c(c1)OCO2)N1CCOCC1 (stereo not given)	4%	2%	8%	3%	4%
CC1(C)CC(=O)C(CC2=C(O)CC(C)(C)CC2=O)C(=O)C1	-22%	28µM*	14µM*	-11%	-2%
COC(=O)c1ccc(NC(=O)CSc2n[nH]c(CC(C)C)n2)cc1	-8%	-11%	-14%	-7%	-2%
CNc1cc([N+](=O)[O-])ccc1OCc1ccccc1	?	-4%	11µM*	-8%	0%
CCCN1C(=O)C2(c3ccccc31)c1c(oc3ccccc3c1=O)C(=O)N2CCO (stereo not given)	-22%	-12%	-18%	-12%[53 µM]	32µM*[quencher]
CC(=O)N1CCCC1c1nc2ccccc2n1Cc1ccccc1C (stereo not given)	-6%	4%	?	4%	0%
CCOC(=O)c1ccccc1NC(=O)CSc1nnnn1C1CCCCC1	?	?	14µM*	-1%	1%
O=C(O)/C=C\c1ccc(O)c(O)c1	.	.	.	1%[53 µM]	-5%[53 µM]
N#Cc1c(NC(NC(=O)c2ccco2)C(=O)c2ccccc2)sc2c1CCCC2 (stereo not given)	?	-5%	?	-3%	-3%
S=C(Nc1ccc2nsnc2c1)N1CCCC1	-19%	?	25µM*	?	-8%
COc1ccc2oc(=O)c(-c3csc(-c4ccc(Br)cc4)n3)cc2c1	-10%	-11%	6%	-2%	-1%
O=C(Nc1nccs1)C1CC=CC2CCN(Cc3ccc(Cl)c(Cl)c3)C(=O)C21 (stereo not given)	.	.	.	1%	-1%
CCCN(Cc1ccccc1)C(=S)Nc1ccc(OCC)cc1	-17%	1%	-10%	3%	1%
CCc1nnc(NC(=O)c2sc3nc4cc(C)ccc4cc3c2N)s1	?	-5%	2µM*	8%	-7%
COc1ccc(OCC(=O)NCC(c2ccc(OC)cc2)N2CCCCC2)cc1 (stereo not given)	-11%	1%	-16%	1%	-3%
COc1ccc(NC(=O)[C@H]2O[C@@H]3OC(C)(C)O[C@@H]3[C@H]3OC(C)(C)O[C@H]32)c(OC)c1	-5%	-3%	1%	-5%	-3%
SMILES	Tau fluor cs	Tau FP inhib	Tau ThT inhib	TRb SRC2 PPI	TexasRed fluor
O=C(/C=C/c1ccccc1)c1cccs1	-16%	9%	?	4%	0%
O=C(Nc1cccc(Cl)c1)c1cc(-c2ccc3c(c2)OCCO3)on1	-20%	?	?	-10%	10µM*[quencher]
CC(=O)NCCNC(=O)c1ccc2c(=O)n(CCc3ccccc3)c(=O)[nH]c2c1	-11%	?	-11%	1%	-2%
O=c1[nH][nH]c(C(F)(F)F)c1C=Nc1ccccc1Cl	6%	5%	9%	0%	-5%
Cc1cccc2cc3c(N)c(C(=O)N4CCc5ccccc54)sc3nc12	?	?	4.5µM*	-3%	0%
COc1ccccc1/C=C1\S/C(=N/NC(=O)c2cccc(Br)c2)NC1=O	?	1%	13µM*	11%	-9%
O=C1/C(=C\c2ccc(-c3ccccc3Cl)o2)SC(=S)N1CC1CCCO1 (stereo not given)	-14%	1%	?	-1%	0%
O=C(CCC(=O)Nc1ccccc1)N/N=C/C=C/c1ccccc1	0%	-1%	-3%	1%	-4%
O=[N+]([O-])c1cc(Cl)ccc1N1CCCCC1	-11%	-6%	-16%	-6%	0%
N#CC1=C2SCC(O)(c3ccccc3)N2C(=O)CC1c1ccccc1 (stereo not given)	-22%	6%	?	-5%	0%
Nc1[nH]n(-c2ccccc2)c(=O)c1N=Nc1ccccc1[N+](=O)[O-]	?	-2%	?	-5%	3%
C[C@H](NC(=O)c1[nH]cnc1C(=O)Nc1ccc(Cl)cc1)C(=O)OC(C)(C)C	?	25µM*	10%	-2%	1%
Cc1ccc2c(c1)C(=O)C1(O)CCN(c3ccccc3)C1=N2 (stereo not given)	-13%	-12%	7.9µM*!	1%	-2%
CCOC(=O)N1CCc2c(sc3c2C(=O)NC(c2cc(OC)c(OC)c(OC)c2)N3)C1 (stereo not given)	-25%	-7%	16µM*	1%	-4%
COc1ccc(NC(=O)C(C)n2nnc3sc(-c4ccccc4)cc3c2=O)cc1Cl (stereo not given)	?	?	14µM*	-4%	0%
CC(=O)N1/C(=C/c2ccc(N(C)C)cc2)C(=O)c2ccccc21	10µM*[quencher]	-12%	10µM*	3%	-2%
CC(C)C(C(=O)O)N1C(=O)/C(=C/c2ccc(Br)cc2)SC1=S (stereo not given)	.	.	.	-1%	0%
FC(F)(F)c1cccc(NC(=S)NNC(=S)Nc2cccc(C(F)(F)F)c2)c1	10µM*[quencher]	?	28µM*	-1%	2%
Cc1ccc(Cn2c(CN3CCC(C(=O)NCCc4ccccc4)CC3)cc3ccccc32)cc1	-11%	8%	-3%	2%	1%
